Test results reported in the supplement of paper PMC10849652.
The full data set covers some 7,900 targets. This sample favours those with a hit. About 0.6% of all pairs of compound and target were hits.

Columns and labels:
Assay in all cases: log2 fold change, soluble protein after heating vs DMSO (PISA); higher = thermal stabilisation; K562 cells, 10 uM, 30 min; active = over 0.2 and 3.5 SD of the protein, either way, in both replicates (recomputed)
[1] = compound: C1=CC=C(C=C1)[C@H](COC2=CC3=C(C=C2)NC(=O)N3)NC(=O)C4=CC=CN(C4=O)CC5=CC(=C(C=C5)F)F
Procedure, shortened: (§1)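 Thermal stability values are relative to control samples and come from duplicates. They are expressed as log2 fold changes. For measurement, K562 cells (2×10^6 cells/mL) received 10 μM compound for 30 min, and aliquots were heated for 3 min over 48°C-58°C, pooled, and extracted at 4°C in PBS with 0.5% NP-40. Soluble protein, the supernatant after 21,000xg for 90 min, was quantified by TMTpro 16plex LC-MS/MS with equalised channel sums.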

[2] = compound: CC1=C(SC2=C1C(=N[C@H](C3=NN=C(N32)C)CC(=O)N)C4=CC=C(C=C4)Cl)C
Procedure, shortened: as §1

[3] = compound: CC1=C2C(=CC=C1)N=C(N(C2=O)C3=CC=CC=C3C)CN4C=NC5=C(N=CN=C54)N
Procedure, shortened: as §1

[4] = compound: Cc1sc2c(c1C)C(c1ccc(Cl)cc1)=N[C@@H](CC(=O)OC(C)(C)C)c1nnc(C)n1-2
Procedure, shortened: as §1

[5] = compound: c1ccc([C@@H]2C[C@H]2NC2CCNCC2)cc1
Procedure, shortened: as §1

Measured: log2 fold change

NDFIP1 (UniProt Q9BT67)
Chain of UniProt Q9BT67 (Q9BT67 whole entry, looked up): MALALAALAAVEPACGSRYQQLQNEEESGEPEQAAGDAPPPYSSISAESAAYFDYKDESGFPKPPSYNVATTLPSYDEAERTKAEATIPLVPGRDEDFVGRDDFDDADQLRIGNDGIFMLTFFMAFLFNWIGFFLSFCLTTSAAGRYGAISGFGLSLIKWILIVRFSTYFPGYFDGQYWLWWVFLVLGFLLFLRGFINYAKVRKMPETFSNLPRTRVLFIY
inactive: [1] 0.035 | [2] -0.162 | [3] -0.076 | [4] -0.111 | [5] 0.052

NQO1 (UniProt P15559)
inactive: [1] 0.07 | [2] 0.122 | [3] 0.083 | [4] -0.015 | [5] -0.072

MYH10 isoform 3 (UniProt P35580)
inactive: [1] -0.003 | [2] 0.043 | [3] 0.056 | [4] -0.023 | [5] -0.013

NR2C2AP isoform 2 (UniProt Q86WQ0)
Chain of UniProt Q86WQ0 (Q86WQ0 whole entry, looked up): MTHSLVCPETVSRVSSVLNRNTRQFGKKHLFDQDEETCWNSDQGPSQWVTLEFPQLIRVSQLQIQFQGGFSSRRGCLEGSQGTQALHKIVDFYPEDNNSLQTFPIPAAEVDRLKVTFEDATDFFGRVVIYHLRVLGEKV
inactive: [1] -0.016 | [2] 0.043 | [3] 0.081 | [4] -0.067 | [5] 0.032

ORC5 (UniProt O43913)
inactive: [1] -0.081 | [2] 0.02 | [3] 0.144 | [4] -0.016 | [5] -0.044

NELFB isoform 2 (UniProt Q8WX92)
inactive: [1] -0.098 | [2] 0.12 | [3] 0.123 | [4] -0.05 | [5] -0.023

MTHFS (UniProt P49914)
Chain of UniProt P49914 (P49914 whole entry, looked up): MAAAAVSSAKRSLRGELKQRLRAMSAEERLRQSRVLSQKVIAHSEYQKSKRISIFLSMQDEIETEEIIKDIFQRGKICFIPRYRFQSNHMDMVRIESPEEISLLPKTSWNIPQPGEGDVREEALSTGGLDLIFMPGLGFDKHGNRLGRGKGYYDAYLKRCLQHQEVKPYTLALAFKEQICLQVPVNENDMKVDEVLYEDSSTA
inactive: [1] -0.075 | [2] 0.035 | [3] -0.086 | [4] -0.023 | [5] -0.061

NDUFAF6 (UniProt Q330K2)
Chain of UniProt Q330K2 (Q330K2 whole entry, looked up): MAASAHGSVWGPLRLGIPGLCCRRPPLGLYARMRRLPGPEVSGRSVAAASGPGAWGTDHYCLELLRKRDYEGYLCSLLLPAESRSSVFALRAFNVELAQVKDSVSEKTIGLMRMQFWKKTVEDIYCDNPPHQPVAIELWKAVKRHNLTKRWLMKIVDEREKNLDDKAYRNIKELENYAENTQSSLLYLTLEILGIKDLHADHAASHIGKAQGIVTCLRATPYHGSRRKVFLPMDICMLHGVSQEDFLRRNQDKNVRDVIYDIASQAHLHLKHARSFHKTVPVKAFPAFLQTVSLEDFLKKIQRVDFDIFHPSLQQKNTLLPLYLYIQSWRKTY
inactive: [1] -0.048 | [2] 0.003 | [3] -0.006 | [4] 0.063 | [5] 0.024

NT5DC1 (UniProt Q5TFE4)
Chain of UniProt Q5TFE4 (Q5TFE4 whole entry, looked up): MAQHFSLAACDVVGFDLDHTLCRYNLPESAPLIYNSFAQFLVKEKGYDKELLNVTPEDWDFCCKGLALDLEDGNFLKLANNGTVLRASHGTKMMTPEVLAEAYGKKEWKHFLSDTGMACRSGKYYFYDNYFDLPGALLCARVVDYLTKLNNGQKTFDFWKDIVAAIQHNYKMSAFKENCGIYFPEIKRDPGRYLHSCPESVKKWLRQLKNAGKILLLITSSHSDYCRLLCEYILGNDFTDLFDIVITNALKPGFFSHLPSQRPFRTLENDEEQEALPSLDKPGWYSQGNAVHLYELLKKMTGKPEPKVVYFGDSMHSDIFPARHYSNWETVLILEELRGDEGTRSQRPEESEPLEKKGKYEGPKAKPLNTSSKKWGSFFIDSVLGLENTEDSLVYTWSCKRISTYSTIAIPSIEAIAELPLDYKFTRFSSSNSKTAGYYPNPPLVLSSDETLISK
inactive: [1] -0.036 | [2] 0.075 | [3] 0.006 | [4] 0.021 | [5] 0.011

NR2C2 isoform 2 (UniProt P49116)
inactive: [1] -0.011 | [2] 0.046 | [3] 0.059 | [4] 0.042 | [5] 0.024

MRPS12 (UniProt O15235)
inactive: [1] 0.019 | [2] -0.121 | [3] -0.176 | [4] 0.093 | [5] 0.061

NFYB (UniProt P25208)
inactive: [1] -0.015 | [2] -0.119 | [3] -0.165 | [4] -0.048 | [5] 0.057

MRPS21 (UniProt P82921)
inactive: [1] -0.238 | [2] 0.032 | [3] 0.013 | [4] 0.116 | [5] -0.016

MRPS35 (UniProt P82673)
inactive: [1] -0.011 | [2] -0.03 | [3] -0.033 | [4] 0.143 | [5] -0.004

NDUFS8 (UniProt O00217)
Chain of UniProt O00217 (O00217 whole entry, looked up): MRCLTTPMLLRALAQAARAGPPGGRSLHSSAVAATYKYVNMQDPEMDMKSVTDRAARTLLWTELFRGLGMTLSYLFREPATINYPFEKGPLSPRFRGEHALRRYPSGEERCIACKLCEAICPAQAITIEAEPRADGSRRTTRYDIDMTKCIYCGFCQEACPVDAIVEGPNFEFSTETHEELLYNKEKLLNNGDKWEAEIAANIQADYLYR
inactive: [1] -0.049 | [2] 0.1 | [3] 0.082 | [4] -0.023 | [5] -0.02

NRF1 isoform 4 (UniProt Q16656)
inactive: [1] -0.045 | [2] 0.001 | [3] 0.085 | [4] -0.043 | [5] -0.039

NRDC isoform 2 (UniProt O43847)
Chain of UniProt O43847 (O43847 whole entry, looked up): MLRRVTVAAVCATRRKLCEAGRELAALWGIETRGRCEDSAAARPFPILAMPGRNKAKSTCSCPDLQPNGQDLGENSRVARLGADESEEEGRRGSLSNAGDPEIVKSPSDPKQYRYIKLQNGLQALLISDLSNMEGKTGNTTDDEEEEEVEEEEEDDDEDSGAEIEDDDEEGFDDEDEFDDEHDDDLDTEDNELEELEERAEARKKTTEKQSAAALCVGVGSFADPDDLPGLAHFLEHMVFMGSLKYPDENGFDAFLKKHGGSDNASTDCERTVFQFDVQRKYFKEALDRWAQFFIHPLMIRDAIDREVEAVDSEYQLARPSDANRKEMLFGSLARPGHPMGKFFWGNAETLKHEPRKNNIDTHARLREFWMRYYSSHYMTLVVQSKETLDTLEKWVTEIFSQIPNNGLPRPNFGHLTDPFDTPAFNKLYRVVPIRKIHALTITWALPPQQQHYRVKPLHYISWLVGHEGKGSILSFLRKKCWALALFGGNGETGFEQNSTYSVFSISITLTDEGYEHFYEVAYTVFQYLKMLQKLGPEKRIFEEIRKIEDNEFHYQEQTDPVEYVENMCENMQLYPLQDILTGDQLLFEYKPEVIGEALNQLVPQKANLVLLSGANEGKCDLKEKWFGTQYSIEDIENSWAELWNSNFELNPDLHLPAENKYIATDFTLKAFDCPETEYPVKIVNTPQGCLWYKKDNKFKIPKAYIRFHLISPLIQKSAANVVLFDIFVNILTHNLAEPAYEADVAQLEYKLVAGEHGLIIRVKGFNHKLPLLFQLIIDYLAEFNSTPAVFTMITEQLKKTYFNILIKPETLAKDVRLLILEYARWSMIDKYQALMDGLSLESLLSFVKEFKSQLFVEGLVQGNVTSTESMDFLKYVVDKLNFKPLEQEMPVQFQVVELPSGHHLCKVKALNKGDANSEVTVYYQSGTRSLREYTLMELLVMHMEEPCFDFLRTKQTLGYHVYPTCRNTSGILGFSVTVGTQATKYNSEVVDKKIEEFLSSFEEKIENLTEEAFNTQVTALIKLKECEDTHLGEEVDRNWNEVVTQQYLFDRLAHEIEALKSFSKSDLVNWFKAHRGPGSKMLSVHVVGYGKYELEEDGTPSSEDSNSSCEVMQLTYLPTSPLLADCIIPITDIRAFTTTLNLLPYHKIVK
inactive: [1] -0.058 | [2] 0.04 | [3] 0.037 | [4] -0.023 | [5] 0

NECTIN2 (UniProt Q92692)
Chain of UniProt Q92692 (Q92692 whole entry, looked up): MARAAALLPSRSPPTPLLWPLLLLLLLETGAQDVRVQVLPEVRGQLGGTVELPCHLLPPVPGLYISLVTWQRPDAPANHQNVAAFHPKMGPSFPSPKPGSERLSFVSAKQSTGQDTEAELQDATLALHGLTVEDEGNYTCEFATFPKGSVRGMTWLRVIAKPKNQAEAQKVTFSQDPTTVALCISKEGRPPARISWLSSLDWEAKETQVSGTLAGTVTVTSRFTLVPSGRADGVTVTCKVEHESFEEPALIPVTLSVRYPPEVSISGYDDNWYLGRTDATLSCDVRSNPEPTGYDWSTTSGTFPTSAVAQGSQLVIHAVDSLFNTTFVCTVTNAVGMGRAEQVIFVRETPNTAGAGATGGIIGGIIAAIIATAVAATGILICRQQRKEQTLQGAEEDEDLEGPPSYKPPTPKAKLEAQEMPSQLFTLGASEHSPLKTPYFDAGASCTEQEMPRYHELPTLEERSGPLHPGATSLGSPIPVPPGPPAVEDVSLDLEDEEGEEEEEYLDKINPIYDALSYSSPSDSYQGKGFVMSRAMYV
inactive: [1] 0.017 | [2] 0.031 | [3] -0.019 | [4] -0.009 | [5] -0.012

OSTC (UniProt Q9NRP0)
inactive: [1] -0.031 | [2] 0.048 | [3] 0.063 | [4] -0.213 | [5] 0.048

NUP205 (UniProt Q92621)
inactive: [1] -0.004 | [2] 0.035 | [3] 0.08 | [4] -0.043 | [5] 0.008

NIPSNAP3B (UniProt Q9BS92)
Chain of UniProt Q9BS92 (Q9BS92 whole entry, looked up): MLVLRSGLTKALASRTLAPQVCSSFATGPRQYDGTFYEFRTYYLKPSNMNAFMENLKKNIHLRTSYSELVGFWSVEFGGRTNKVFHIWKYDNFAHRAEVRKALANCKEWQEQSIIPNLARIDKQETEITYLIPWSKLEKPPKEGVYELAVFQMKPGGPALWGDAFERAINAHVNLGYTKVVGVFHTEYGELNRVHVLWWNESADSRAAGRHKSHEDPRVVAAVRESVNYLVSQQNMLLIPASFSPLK
inactive: [1] 0.045 | [2] -0.031 | [3] 0.017 | [4] -0.021 | [5] 0.099

NOB1 (UniProt Q9ULX3)
Chain of UniProt Q9ULX3 (Q9ULX3 whole entry, looked up): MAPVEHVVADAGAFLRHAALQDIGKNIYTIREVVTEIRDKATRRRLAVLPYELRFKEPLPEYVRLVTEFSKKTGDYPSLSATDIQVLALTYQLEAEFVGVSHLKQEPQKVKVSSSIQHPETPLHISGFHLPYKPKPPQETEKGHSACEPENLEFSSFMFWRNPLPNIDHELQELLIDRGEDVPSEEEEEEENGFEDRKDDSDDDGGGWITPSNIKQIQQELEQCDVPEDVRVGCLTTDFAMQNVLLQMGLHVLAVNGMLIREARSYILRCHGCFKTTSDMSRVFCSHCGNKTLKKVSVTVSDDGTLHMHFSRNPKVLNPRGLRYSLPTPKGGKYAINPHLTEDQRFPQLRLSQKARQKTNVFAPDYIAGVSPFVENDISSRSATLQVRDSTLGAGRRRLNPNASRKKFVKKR
inactive: [1] -0.048 | [2] -0.033 | [3] 0.048 | [4] 0.067 | [5] -0.06

NUMB (UniProt P49757)
Chain of UniProt P49757 (P49757 whole entry, looked up): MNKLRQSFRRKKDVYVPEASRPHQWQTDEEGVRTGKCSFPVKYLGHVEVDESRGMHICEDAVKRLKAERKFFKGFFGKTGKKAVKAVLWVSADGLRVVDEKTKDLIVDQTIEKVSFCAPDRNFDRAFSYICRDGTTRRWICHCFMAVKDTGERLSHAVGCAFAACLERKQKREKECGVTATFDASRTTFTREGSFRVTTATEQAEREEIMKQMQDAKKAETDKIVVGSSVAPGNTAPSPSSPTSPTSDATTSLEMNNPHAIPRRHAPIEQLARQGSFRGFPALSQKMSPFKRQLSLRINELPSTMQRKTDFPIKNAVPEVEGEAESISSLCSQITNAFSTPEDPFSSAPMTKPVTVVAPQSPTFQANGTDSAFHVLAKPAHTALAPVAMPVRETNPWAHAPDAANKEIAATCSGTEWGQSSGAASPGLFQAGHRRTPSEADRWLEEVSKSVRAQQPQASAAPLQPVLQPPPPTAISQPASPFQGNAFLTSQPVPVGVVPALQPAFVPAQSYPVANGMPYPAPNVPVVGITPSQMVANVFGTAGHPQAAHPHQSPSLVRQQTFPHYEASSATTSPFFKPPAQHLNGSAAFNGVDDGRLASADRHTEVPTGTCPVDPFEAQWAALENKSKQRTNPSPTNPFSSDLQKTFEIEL
inactive: [1] 0 | [2] 0.035 | [3] 0.046 | [4] 0.023 | [5] -0.009

NOSIP (UniProt Q9Y314)
Chain of UniProt Q9Y314 (Q9Y314 whole entry, looked up): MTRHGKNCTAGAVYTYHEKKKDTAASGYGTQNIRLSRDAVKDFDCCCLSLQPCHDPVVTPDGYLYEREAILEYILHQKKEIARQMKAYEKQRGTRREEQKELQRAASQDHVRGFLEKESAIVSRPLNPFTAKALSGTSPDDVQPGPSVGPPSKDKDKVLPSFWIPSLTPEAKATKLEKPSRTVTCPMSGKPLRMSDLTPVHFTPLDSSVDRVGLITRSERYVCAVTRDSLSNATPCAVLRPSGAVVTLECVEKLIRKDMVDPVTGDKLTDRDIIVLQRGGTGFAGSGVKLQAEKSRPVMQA
inactive: [1] 0.056 | [2] 0.043 | [3] 0.179 | [4] -0.043 | [5] 0.016
